Values joined by “and” are separate entries in the source; they are usually repeats but may differ in a detail not shown here. Equal values may be shown once. Active and inactive are the calls of the source.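 How the source made its calls, unless noted: active means thallium flux through the channel raised or lowered by more than 3 SD from vehicle-only wells, actives on both sides; inactive means the rest.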
What was measured:
[1] = P. berghei load reduction in hepatocytes – cell-based, HepG2, luciferase luminescence, HepG2 viability, primary screen (AID 624349; in the data active means parasite load remaining mostly below about 12%, no sharp cut-off; inactive means mostly above about 10%;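 further: 100% = mean of DMSO negative control wells on the same plate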); conditions: P. berghei liver stage in HepG2, luciferase luminescence, concentration not given here; parasite load remaining: stronger effect = lower value; viability: measured here: HepG2 viability without parasites
[2] = signal quenchers or enhancers, Cy5 substrate/SSB – biochemical, NIH Clinical Collection, E. coli SSB, artefact control for HCV NS3 helicase inhibitor project (AID 743268; call rule not given here); conditions: Cy5-oligo bound E. coli SSB, fluorescence interference
[3] = tested on: Hepatitis C virus NS3 helicase; assay: blockers of NS3h binding to DNA – biochemical, fluorescence polarization, NIH Clinical Collection, primary screen (AID 743270; call rule not given here); conditions: NS3 helicase binding to Cy5-dT15 DNA, stronger effect = higher value, concentration not given here
[4] = target: Single-stranded DNA-binding protein (Escherichia coli (strain K12)) (UniProt P0AGE0); assay: SSB-ssDNA binding inhibitors – biochemical, fluorescence polarization, NIH Clinical Collection, counter-screen for HCV NS3 helicase inhibitor project (AID 743271; in the data active means inhibition above about 28%); conditions: E. coli SSB-DNA binding, stronger effect = higher value, concentration not given here
[5] = compounds distorting NS3 helicase fluorescence signal – biochemical, NIH Clinical Collection, artefact control for HCV NS3 helicase inhibitor project (AID 743272; call rule not given here;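 further: HCV NS3 helicase with a Cy5 labelled single stranded DNA probe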); conditions: fluorescence interference counterscreen, HCV NS3 helicase assay; stronger effect = lower value
[6] = modulation of C. elegans fzo-1 (AID 1259413; call rule not given here;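 further: fzo-1 mutant C. elegans worms in liquid wells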); conditions: C. elegans fzo-1 modulator screen, mean read-out; stronger effect = higher value
[7] = EMT-state selective cytotoxicity in co-culture – imaging, PC-3E GFP, TEM4-18 mCherry, primary screen (AID 1345086;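 active means compounds killing one labelled cell type while sparing the other, by normalised counts and ratio limits, not self-fluorescent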;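 on all read-outs here: cells exposed to compound for 72 h before imaging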;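 on red/green cell ratio (normalised): normalised mesenchymal count divided by normalised epithelial count so high means epithelial killing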); conditions: PC-3E GFP / TEM4-18 mCherry co-culture, imaging cell counts, at 1 µM; for red/green cell ratio (normalised): actives lie on both sides, counts scaled to control wells, 1 = unselective
[8] = viability loss with induced miR-34 in A549 – imaging, A549 dox-inducible miR-34, nuclei and caspase counts, primary screen (AID 1347080;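 active means compounds whose cell count with miR-34 switched on is under 0.7 times the count with it off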); conditions: A549 miR-34 inducible, Hoechst nuclei count, 48 h
[9] = MELAS cybrid and Rieske KO viability enhancers – cell-based, MELAS cybrids, Rieske KO mouse fibroblasts, CellTiter-Glo, primary screen (AID 1508586;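 active means mean z-score across replicates of 1.96 or higher in either the MELAS or the Rieske mutant cell line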;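 further: z relative to plate mean and SD of compound and empty wells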); conditions: low glucose
F380Y = assay: BK channel mutant inhibitors and activators – cell-based, U2OS BacMam, thallium flux, beta subunits, selectivity assay, profiling panel (AID 1259406); conditions: U2OS BacMam BK variants, at 30 µM;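 further: initial slope of Thallos dye fluorescence rise after thallium is added; log ratio against the mean of 0.3% DMSO vehicle wells on the same plate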
F380Y/beta1 = assay: as above; conditions: U2OS BacMam BK variants, at 30 µM
F380Y/beta2Delta = assay: as above; conditions: U2OS BacMam BK variants, at 30 µM
F380Y/beta4 = assay: as above; conditions: U2OS BacMam BK variants, at 30 µM
[10] = target: Calcium-activated potassium channel subunit alpha-1 (Homo sapiens) + Leucine-rich repeat-containing protein 26 (Homo sapiens) (UniProt Q12791+Q2I0M4); assay: as above; conditions: U2OS BacMam BK variants, F380Y/Slo1WT/gamma1, at 30 µM
R275C = assay: as above; conditions: U2OS BacMam BK variants, at 30 µM
R275C/beta1 = assay: as above; conditions: U2OS BacMam BK variants, at 30 µM
R275C/beta2Delta = assay: as above; conditions: U2OS BacMam BK variants, at 30 µM
R275C/beta4 = assay: as above; conditions: U2OS BacMam BK variants, at 30 µM
R275C/Slo1WT/beta2 = assay: as above; conditions: U2OS BacMam BK variants, at 30 µM
[11] = measured here: epithelial PC-3E GFP cell survival
[12] = measured here: mesenchymal TEM4-18 mCherry cell survival
[13] = stronger effect = lower value, cell number ratio, induced over uninduced
[14] = measured here: relative caspase fold change +Dox/-Dox
[15] = measured here: total cells with miR-34 induction, stronger effect = lower value
[16] = measured here: total cells without miR-34 induction
[17] = MELAS cybrid survival, CellTiter-Glo 48 h, stronger effect = higher value
[18] = Rieske KO mouse fibroblast survival, CellTiter-Glo 72 h

Sequence of Calcium-activated potassium channel subunit alpha-1 (Homo sapiens) + Leucine-rich repeat-containing protein 26 (Homo sapiens) (Q2I0M4 whole entry, looked up, one chain of several): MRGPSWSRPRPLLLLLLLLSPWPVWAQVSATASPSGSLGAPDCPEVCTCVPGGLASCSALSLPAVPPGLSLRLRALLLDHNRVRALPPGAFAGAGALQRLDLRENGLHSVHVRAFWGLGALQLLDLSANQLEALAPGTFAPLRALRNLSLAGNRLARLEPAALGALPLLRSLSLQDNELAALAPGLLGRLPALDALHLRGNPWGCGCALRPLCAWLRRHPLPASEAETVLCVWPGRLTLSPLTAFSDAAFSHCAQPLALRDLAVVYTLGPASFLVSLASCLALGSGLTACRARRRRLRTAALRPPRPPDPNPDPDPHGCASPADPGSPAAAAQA

CSc1nc2cc(Oc3cccc(Cl)c3Cl)c(Cl)cc2[nH]1
78.3%: viability [1]
1.26: normalised cell number [7, 11]
5860 and 7990: cell count [8, 15]
6080 and 8080: cell count [8, 16]
-0.137 and -0.629: z-score [9, 18]
inactive: parasite load remaining [1] 14.4% | fluorescence ratio [2] 0.98 | inhibition [3] 5.94% | inhibition [4] 3.75% | fluorescence ratio [5] 0.96 | mean signal [6] 206 | red/green cell ratio (normalised) [7] 0.82 | fold change [8, 13] 0.963 and 0.988 | z-score [9, 17] -0.167 and -0.17 | log fold change Tl+ flux (F380Y) -0.0619 | log fold change Tl+ flux (F380Y/beta1) 0.0498 | log fold change Tl+ flux (F380Y/beta2Delta) -0.03 | log fold change Tl+ flux (F380Y/beta4) 0.0138 | log fold change Tl+ flux [10] -0.000443 | log fold change Tl+ flux (R275C) 0.0179 | log fold change Tl+ flux (R275C/beta4) 0.0585 | log fold change Tl+ flux (R275C/Slo1WT/beta2) 0.0178
1.31 and 0.403: fold change [8, 14]
active: log fold change Tl+ flux (R275C/beta1) 0.416 | log fold change Tl+ flux (R275C/beta2Delta) 0.248
1.03: normalised cell number [7, 12]

CC(C)(S)C(N)C(=O)O (configuration not stated)
2.48 and 3.04: fold change [8, 14]
inactive: parasite load remaining [1] 70.2% and 91.2% and 22.9% | fluorescence ratio [2] 1.01 | inhibition [3] -10.4% | inhibition [4] -2.76% | fluorescence ratio [5] 0.98 | mean signal [6] 224 | red/green cell ratio (normalised) [7] 0.95 | fold change [8, 13] 0.987 and 0.932 | z-score [9, 17] 0.615 | log fold change Tl+ flux (F380Y) 0.0383 | log fold change Tl+ flux (F380Y/beta1) -0.0205 | log fold change Tl+ flux (F380Y/beta2Delta) -0.0259 | log fold change Tl+ flux (F380Y/beta4) 0.0204 | log fold change Tl+ flux [10] 0.0127 | log fold change Tl+ flux (R275C) -0.00906 | log fold change Tl+ flux (R275C/beta1) 0.00628 | log fold change Tl+ flux (R275C/beta2Delta) -0.0298 | log fold change Tl+ flux (R275C/beta4) 0.0197 | log fold change Tl+ flux (R275C/Slo1WT/beta2) -0.0192
11100 and 12600: cell count [8, 16]
0.358: z-score [9, 18]
1: normalised cell number [7, 11]
11000 and 11700: cell count [8, 15]
0.96: normalised cell number [7, 12]
95.3% and 72.3% and 93.1%: viability [1]

CC(C)OC(=O)CCC/C=C\C[C@@H]1[C@@H](CC[C@@H](O)CCc2ccccc2)[C@H](O)C[C@@H]1O
1.53 and -0.0343: z-score [9, 18]
active: log fold change Tl+ flux (F380Y) 0.503 | log fold change Tl+ flux (F380Y/beta1) 0.284 | log fold change Tl+ flux (F380Y/beta4) 0.158 | log fold change Tl+ flux [10] 0.228 | log fold change Tl+ flux (R275C/beta1) 0.476 | log fold change Tl+ flux (R275C/beta2Delta) 0.262 | log fold change Tl+ flux (R275C/beta4) 0.467 | log fold change Tl+ flux (R275C/Slo1WT/beta2) 0.084
11100: cell count [8, 16]
inactive: parasite load remaining [1] 89.4% and 43.5% | fluorescence ratio [2] 0.97 | inhibition [3] 0.4% | inhibition [4] -5.49% | fluorescence ratio [5] 0.95 | mean signal [6] 205 | fold change [8, 13] 0.899 | z-score [9, 17] 0.73 and -0.464 | log fold change Tl+ flux (F380Y/beta2Delta) -0.0484 | log fold change Tl+ flux (R275C) -0.0794
1.07: fold change [8, 14]
60.9% and 104%: viability [1]
10000: cell count [8, 15]

COc1cc(C[C@@H](CO)[C@H](CO)Cc2ccc(O)c(OC)c2)ccc1O
inactive: parasite load remaining [1] 74.6% | fluorescence ratio [2] 0.93 | inhibition [3] -1.09% | inhibition [4] 3.54% | fluorescence ratio [5] 0.88 | mean signal [6] 248 | log fold change Tl+ flux (F380Y) 0.00354 | log fold change Tl+ flux (F380Y/beta1) 0.0295 | log fold change Tl+ flux (F380Y/beta2Delta) 0.0145 | log fold change Tl+ flux (F380Y/beta4) 0.00227 | log fold change Tl+ flux [10] 0.0262 | log fold change Tl+ flux (R275C) -0.00612 | log fold change Tl+ flux (R275C/beta1) -0.00624 | log fold change Tl+ flux (R275C/beta2Delta) -0.0204 | log fold change Tl+ flux (R275C/beta4) -0.0506 | log fold change Tl+ flux (R275C/Slo1WT/beta2) 0.0317
77.7%: viability [1]

CN(C)C1C(=O)C(C(N)=O)=C(O)C2(O)C(=O)C3=C(O)c4c(O)ccc(Cl)c4C(O)C3CC12 (configuration not stated)
1.22: fold change [8, 14]
5650: cell count [8, 16]
inactive: parasite load remaining [1] 84.6% | fluorescence ratio [2] 1.05 | inhibition [3] -11.4% | inhibition [4] -1.24% | fluorescence ratio [5] 0.84 | mean signal [6] 261 | fold change [8, 13] 0.964 | log fold change Tl+ flux (F380Y) -0.0288 | log fold change Tl+ flux (F380Y/beta1) -0.00371 | log fold change Tl+ flux (F380Y/beta2Delta) -0.0136 | log fold change Tl+ flux (F380Y/beta4) 0.00837 | log fold change Tl+ flux [10] 0.0307 | log fold change Tl+ flux (R275C) -0.0571 | log fold change Tl+ flux (R275C/beta1) -0.0108 | log fold change Tl+ flux (R275C/beta4) -0.101 | log fold change Tl+ flux (R275C/Slo1WT/beta2) -0.0217
103%: viability [1]
5440: cell count [8, 15]
active: log fold change Tl+ flux (R275C/beta2Delta) -0.203

CC1c2cccc(O)c2C(O)=C2C(=O)C3(O)C(O)=C(C(N)=O)C(=O)C(N(C)C)C3C(O)C21 (configuration not stated)
inactive: parasite load remaining [1] 45.4% | fluorescence ratio [2] 1.05 | inhibition [3] -13.2% | inhibition [4] -2.76% | fluorescence ratio [5] 1 | mean signal [6] 241 | fold change [8, 13] 1.04 | log fold change Tl+ flux (F380Y) 0.0135 | log fold change Tl+ flux (F380Y/beta2Delta) -0.0466 | log fold change Tl+ flux (F380Y/beta4) -0.028 | log fold change Tl+ flux [10] -0.0167 | log fold change Tl+ flux (R275C) -0.0534 | log fold change Tl+ flux (R275C/beta1) -0.0443 | log fold change Tl+ flux (R275C/beta2Delta) -0.0148 | log fold change Tl+ flux (R275C/beta4) -0.108 | log fold change Tl+ flux (R275C/Slo1WT/beta2) -0.0846
1.1: fold change [8, 14]
2090: cell count [8, 15]
132%: viability [1]
2010: cell count [8, 16]
active: log fold change Tl+ flux (F380Y/beta1) -0.12

CCC(CO)NCCNC(CC)CO (configuration not stated)
1.98 and 0.647: fold change [8, 14]
10400 and 7770: cell count [8, 15]
inactive: parasite load remaining [1] 78.1% | fluorescence ratio [2] 1.1 | inhibition [3] -5.91% | inhibition [4] -2% | fluorescence ratio [5] 1.03 | mean signal [6] 252 | fold change [8, 13] 0.98 and 0.902 | z-score [9, 17] -0.216 | log fold change Tl+ flux (F380Y) -0.0102 | log fold change Tl+ flux (F380Y/beta1) -0.0572 | log fold change Tl+ flux (F380Y/beta2Delta) 0.024 | log fold change Tl+ flux (F380Y/beta4) -0.00313 | log fold change Tl+ flux [10] -0.00134 | log fold change Tl+ flux (R275C) 0.00482 | log fold change Tl+ flux (R275C/beta1) -0.0497 | log fold change Tl+ flux (R275C/beta2Delta) 0.000295 | log fold change Tl+ flux (R275C/beta4) -0.0366 | log fold change Tl+ flux (R275C/Slo1WT/beta2) 0.0123
10600 and 8610: cell count [8, 16]
129%: viability [1]
-0.177: z-score [9, 18]

— PubChem BioAssay
